In PubChem BioAssay (NCATS):
Values joined by “and” are separate entries in the source; they are usually repeats but may differ in a detail not shown here. Identical values can stand only once. Results filed as inconclusive are left out. Active and inactive are the calls of the source. Calls follow the shape of the dose curve; as a rule, active = well fitted curve in the direction sought with a large enough effect; inconclusive = small, poorly fitted or top-dose-only effect, or another doubt; inactive = no such curve, though single readings can be large or run the other way. Where a SMILES comes first, the peptide text is derived from it. Bridges are numbered along the chain shown (N, C = ends). [ ]: non-standard residue; d: D form. Orn = NCCC[C@H](N)C(=O)O; Mpa = O=C(O)CCS

assay: qHTS Assay for Identifying Gametocytocidal Compounds (AID 743244);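 as to max response: actives lower the fluorescent signal which means gametocytes are killed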; conditions: P. falciparum 3D7 stage III-V gametocytes, alamarBlue, 72 h; max response: active compounds read low
How it was run: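 Compounds are pinned into medium, gametocytes (stage III–V, 3D7, 20,000 cells/well) added, and plates held 72 h at 37 °C in 5% CO2. AlamarBlue follows for 24 h before fluorescence reading.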
% is scaled to controls: 0 for no effect and ±100 for the full control effect; potency is read from the fitted curve at half-maximal effect.

Q: With CCOC(=O)Nc1ccc2c(c1)N(C(=O)CN(C)C)c1ccccc1CC2 as the compound, how does the max response read?
A: 6.79% (inactive)

Q: Which max response does the source give for NCCCNCCCCNC(=O)C(O)NC(=O)CCCCCCN=C(N)N (centres undefined) here?
A: -11.8% (inactive)

Q: With COCC1=C(C(=O)OC(C)OC(=O)OC(C)C)N2C(=O)[C@@H](NC(=O)/C(=N\OC)c3csc(N)n3)[C@H]2SC1 (some centres undefined) as the compound, how does the max response read?
A: -2.17% (inactive) and -16.2% (inactive)

Q: Which max response does the source give for O=C(Nc1ccc(/C=C/c2ccc(NC(=O)c3cc(S(=O)(=O)O)c4cccnc4c3O)cc2S(=O)(=O)O)c(S(=O)(=O)O)c1)c1cc(S(=O)(=O)O)c2cccnc2c1O here?
A: -6.63% (inactive)

Q: For CCCC(=O)O[C@]1(C(=O)COC(=O)CC)[C@@H](C)C[C@H]2[C@@H]3CCC4=CC(=O)C=C[C@]4(C)[C@@]3(F)[C@@H](O)C[C@@]21C, which max response is on record?
A: -15.1% (inactive)

Q: For CC(=O)[C@@]1(O)CC[C@H]2[C@@H]3C=C(Cl)C4=CC(=O)CC[C@]4(C)[C@H]3CC[C@@]21C, which max response is on record?
A: -4.61% (inactive)

Q: With C[C@H]1C[C@@H]2[C@H]([C@@H](O)C[C@@]3(C)[C@H]2CC[C@]3(O)C(=O)COC(=O)CCC(=O)O)[C@@]2(C)C=CC(=O)C=C12 as the compound, how does the max response read?
A: -6.5% (inactive)

Q: Which max response does the source give for NC(=O)C[C@@H](N)C(=O)O here?
A: -9.98% (inactive)

Q: Which max response does the source give for CCCCOC(=O)C(=O)Nc1cccc(-c2nn[nH]n2)c1 here?
A: 31.5% (inactive)

Q: For O=C[C@H](O)[C@@H](O)[C@H](O)[C@H](O)CO, which max response is on record?
A: -1.25% (inactive)

Q: For CCCCCCCCCCCCCCCC(=O)O[C@@H]1CC(C)=C(/C=C/C(C)=C/C=C/C(C)=C/C=C/C=C(C)/C=C/C=C(C)/C=C/C2=C(C)C[C@@H](OC(=O)CCCCCCCCCCCCCCC)CC2(C)C)C(C)(C)C1, which max response is on record?
A: 1.34% (inactive)

Q: Which max response does the source give for NCCCC[C@H](NC(=O)[C@@H]1CCCN1C(=O)[C@@H]1CSSC[C@H](NC(=O)CNC(=O)CNC(=O)CN)C(=O)N[C@@H](Cc2ccc(O)cc2)C(=O)N[C@@H](Cc2ccccc2)C(=O)N[C@@H](CCC(N)=O)C(=O)N[C@@H](CC(N)=O)C(=O)N1)C(=O)NCC(N)=O (H-GGGCYFQNCPKG-NH2; disulfide 4-9) here?
A: -2% (inactive)

Q: Which max response does the source give for CCCCCC(O)/C=C/C=O (centres undefined) here?
A: -0.932% (inactive)

Q: With CCC(=O)OCC(=O)[C@@]1(OC(=O)CC)[C@@H](C)C[C@H]2[C@@H]3CCC4=CC(=O)C=C[C@]4(C)[C@@]3(Cl)[C@@H](O)C[C@@]21C as the compound, how does the max response read?
A: 0.406% (inactive)

Q: Which max response does the source give for COc1ccc(C(=O)Nc2ccccc2CCC2CCCCN2C)cc1 (centres undefined) here?
A: 14.2% (inactive)

Q: For C/C=C1\NC(=O)[C@H]2CSSCC/C=C/[C@H](CC(=O)N[C@H](C(C)C)C(=O)N2)OC(=O)C(C(C)C)NC1=O (some centres undefined), which Potency is on record?
A: 0.59 µM (active)

Q: Which max response does the source give for CCOc1ccc(C[C@H]2NC(=O)CCSSC[C@@H](C(=O)N3CCC[C@H]3C(=O)N[C@@H](CCCN)C(=O)NCC(N)=O)NC(=O)[C@H](CC(N)=O)NC(=O)[C@H]([C@@H](C)O)NC(=O)[C@H]([C@@H](C)CC)NC2=O)cc1 ([Mpa][dY](Et)ITNCP[Orn]G-NH2; disulfide 1-6) here?
A: 12.3% (inactive)

Q: With CC(CC(c1ccccc1)c1ccccc1)NC(C)(C)C (centres undefined) as the compound, how does the max response read?
A: -8.24% (inactive)

Q: With O=P(O)(O)C(Sc1ccc(Cl)cc1)P(=O)(O)O as the compound, how does the max response read?
A: 17.7% (inactive)

Q: With CC1(S(=O)(=O)O)CC(=O)c2ccccc2C1=O (centres undefined) as the compound, how does the Potency read?
A: 6.31 µM (active)

Q: Which max response does the source give for CCN1CCCC1CNC(=O)c1cc(S(=O)(=O)CC)ccc1OC (centres undefined) here?
A: -5.69% (inactive) and 12.8% (inactive)

Q: With O=S(O)CNc1ccc(S(=O)(=O)c2ccc(NCS(=O)O)cc2)cc1 as the compound, how does the max response read?
A: -0.921% (inactive)

Q: With CN=C(NC)NCc1ccccc1 as the compound, how does the max response read?
A: 13.1% (inactive)

Q: Which max response does the source give for c1cnc2cc3c(cc2n1)[C@@H]1CNC[C@H]3C1 here?
A: 0.0621% (inactive)

Q: Which max response does the source give for CCCCCCCC(=O)CC[C@@H]1[C@@H](C/C=C\CCCC(=O)OC(C)C)[C@@H](O)C[C@H]1O here?
A: 0.0052% (inactive)

Q: Which max response does the source give for CCC(c1ccccc1)c1noc(CCN(CC)CC)n1 (centres undefined) here?
A: 15% (inactive)

Q: Which max response does the source give for OC(CN1CCCCC1)c1cc(-c2ccccc2)on1 (centres undefined) here?
A: -4.26% (inactive)

Q: For O=C(O)c1cc2ccccc2c(Cc2c(O)c(C(=O)O)cc3ccccc23)c1O, which max response is on record?
A: 60.7% (inactive)

Q: For CC(C)(C)CC(=O)OCC(=O)[C@@]12OC(C)(C)O[C@@H]1C[C@H]1[C@@H]3CCC4=CC(=O)C=C[C@]4(C)[C@@]3(F)[C@@H](O)C[C@@]12C, which max response is on record?
A: -15% (inactive)

Q: Which max response does the source give for Oc1cccc(-c2c3nc(c(-c4cccc(O)c4)c4ccc([nH]4)c(-c4cccc(O)c4)c4nc(c(-c5cccc(O)c5)c5ccc2[nH]5)CC4)C=C3)c1 here?
A: -1.27% (inactive) and -6.31% (inactive)

Q: For C/C(=C(/CCO)SSCC1CCCO1)N(C=O)Cc1cnc(C)nc1N (centres undefined), which max response is on record?
A: 4.64% (inactive) and -7.81% (inactive)

Q: With O=C1C(c2[nH]c3ccc(S(=O)(=O)O)cc3c2O)=Nc2ccc(S(=O)(=O)O)cc21 as the compound, how does the max response read?
A: -2.9% (inactive) and 36.3% (inactive) and 37.5% (inactive)

Q: With CC(=O)N[C@@H](C=O)[C@H](O)[C@H](O)[C@@H](O)CO as the compound, how does the max response read?
A: -5.02% (inactive) and 7.73% (inactive)

Q: Which max response does the source give for COC[C@H](c1ccc(C(F)(F)F)cc1)N1CCN(C2(C)CCN(C(=O)c3c(C)ncnc3C)CC2)C[C@H]1C here?
A: -5.74% (inactive)

Q: For OCC(O)COc1ccc(Cl)cc1 (centres undefined), which max response is on record?
A: 3.94% (inactive)

Q: For CC(=O)OCC(=O)[C@@]1(O)[C@H](C)C[C@H]2[C@@H]3C[C@H](F)C4=CC(=O)C=C[C@]4(C)[C@H]3[C@@H](O)C[C@@]21C, which max response is on record?
A: -15.2% (inactive)

Q: With O=C(O)[C@@H](O)[C@H](O)[C@H](O)[C@@H](O)C(=O)O (tested in a mixture with another compound) as the compound, how does the max response read?
A: 5.9% (inactive)

Q: Which max response does the source give for Cc1[nH]cnc1C[C@H]1CCc2c(C)c3ccccc3n2C1=O here?
A: 6.9% (inactive)

Q: For CSCC[C@H](NC(=O)[C@H](Cc1ccc(OS(=O)(=O)O)cc1)NC(=O)[C@@H](N)CC(=O)O)C(=O)NCC(=O)N[C@@H](Cc1c[nH]c2ccccc12)C(=O)N[C@@H](CCSC)C(=O)N[C@@H](CC(=O)O)C(=O)N[C@@H](Cc1ccccc1)C(N)=O, which max response is on record?
A: -12.2% (inactive) and 15% (inactive)
